This passage reports Percent Effect results from ChEMBL document CHEMBL3988442, “University of Dundee, Small-Polar-MMV Screening Library” (2021).

For some assays here: Results with a measured potency or affinity are listed apart.

Set-up in all cases: scale not given: direction of the effect not stated beside the values
The target of assay [1] is Protein translocase subunit SecA (Escherichia coli (strain K12)) (UniProt P10408). As to the kind of experiment: Assay to Identify E. coli SecA ATPase Inhibitors. The assay is classed as functional. As to conditions: 30 µM.
Sequence of Protein translocase subunit SecA (Escherichia coli (strain K12)) (P10408 whole entry): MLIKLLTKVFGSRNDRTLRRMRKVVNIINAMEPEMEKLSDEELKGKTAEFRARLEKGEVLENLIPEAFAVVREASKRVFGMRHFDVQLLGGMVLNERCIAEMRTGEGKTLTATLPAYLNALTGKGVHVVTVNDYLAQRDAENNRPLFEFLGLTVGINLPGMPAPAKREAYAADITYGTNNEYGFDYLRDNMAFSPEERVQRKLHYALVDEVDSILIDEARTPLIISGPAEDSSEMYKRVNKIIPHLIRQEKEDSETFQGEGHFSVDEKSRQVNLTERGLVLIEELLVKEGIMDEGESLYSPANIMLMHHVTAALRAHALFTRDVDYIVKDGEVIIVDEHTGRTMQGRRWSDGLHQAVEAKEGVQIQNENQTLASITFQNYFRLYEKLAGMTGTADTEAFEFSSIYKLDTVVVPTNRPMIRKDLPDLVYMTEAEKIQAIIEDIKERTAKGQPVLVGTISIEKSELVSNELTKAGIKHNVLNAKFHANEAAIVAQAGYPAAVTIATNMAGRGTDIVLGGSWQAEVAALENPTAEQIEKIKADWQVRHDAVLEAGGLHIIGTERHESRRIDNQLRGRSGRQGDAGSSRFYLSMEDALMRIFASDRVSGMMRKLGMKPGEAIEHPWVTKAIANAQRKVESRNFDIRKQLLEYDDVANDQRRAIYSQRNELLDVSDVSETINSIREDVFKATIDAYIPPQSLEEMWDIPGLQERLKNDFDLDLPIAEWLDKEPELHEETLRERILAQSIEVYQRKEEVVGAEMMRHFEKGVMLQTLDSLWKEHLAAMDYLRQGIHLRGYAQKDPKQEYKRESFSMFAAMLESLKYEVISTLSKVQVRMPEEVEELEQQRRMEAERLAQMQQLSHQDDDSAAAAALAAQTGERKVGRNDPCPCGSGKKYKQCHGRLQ
Assay [2] has as its target T1, Ubiquitin-activating enzyme e1, putative (Leishmania donovani (strain BPK282A1)) (UniProt E9BSI1).
T1 sequence (whole entry): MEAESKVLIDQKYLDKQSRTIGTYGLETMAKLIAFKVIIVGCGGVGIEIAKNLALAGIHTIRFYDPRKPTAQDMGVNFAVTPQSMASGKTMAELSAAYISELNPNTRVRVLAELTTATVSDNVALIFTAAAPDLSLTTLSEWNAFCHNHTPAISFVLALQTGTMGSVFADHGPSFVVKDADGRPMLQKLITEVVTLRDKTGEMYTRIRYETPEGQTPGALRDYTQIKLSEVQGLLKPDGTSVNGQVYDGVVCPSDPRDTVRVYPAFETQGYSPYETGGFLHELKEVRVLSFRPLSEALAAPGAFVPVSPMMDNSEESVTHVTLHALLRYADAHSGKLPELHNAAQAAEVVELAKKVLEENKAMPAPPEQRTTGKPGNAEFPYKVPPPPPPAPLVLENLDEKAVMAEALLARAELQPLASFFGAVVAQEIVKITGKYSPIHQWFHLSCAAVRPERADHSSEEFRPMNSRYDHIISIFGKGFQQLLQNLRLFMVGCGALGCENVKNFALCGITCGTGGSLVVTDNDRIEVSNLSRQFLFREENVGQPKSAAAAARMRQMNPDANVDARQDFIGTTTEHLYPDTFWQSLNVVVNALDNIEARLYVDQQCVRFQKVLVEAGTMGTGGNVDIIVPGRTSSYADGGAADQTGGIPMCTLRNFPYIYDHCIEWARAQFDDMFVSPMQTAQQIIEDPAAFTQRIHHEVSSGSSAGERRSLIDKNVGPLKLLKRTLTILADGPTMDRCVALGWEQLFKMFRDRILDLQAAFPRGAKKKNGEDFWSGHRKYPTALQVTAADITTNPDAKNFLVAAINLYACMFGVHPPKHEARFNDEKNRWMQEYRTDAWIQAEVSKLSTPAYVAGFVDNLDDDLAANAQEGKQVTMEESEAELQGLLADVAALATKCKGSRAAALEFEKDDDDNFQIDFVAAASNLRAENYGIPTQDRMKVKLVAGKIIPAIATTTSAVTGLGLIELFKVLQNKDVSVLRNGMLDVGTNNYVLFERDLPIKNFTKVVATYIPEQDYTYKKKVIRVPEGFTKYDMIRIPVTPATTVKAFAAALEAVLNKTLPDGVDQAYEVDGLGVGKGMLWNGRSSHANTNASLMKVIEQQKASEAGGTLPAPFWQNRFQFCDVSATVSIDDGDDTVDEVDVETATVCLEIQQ
Nature of the assay: Leishmania donovani Ubiquitin Activating Enzyme (LdE1). It is filed as functional. The settings on record: 30 µM.

The target of assay [3] is T2, Aspartate--tRNA(Asp/Asn) ligase (Mycobacterium tuberculosis (strain ATCC 25618 / H37Rv)) (UniProt P9WFW3). Note: in the data most compounds retested in dose-response had high values.
T2 sequence (whole entry): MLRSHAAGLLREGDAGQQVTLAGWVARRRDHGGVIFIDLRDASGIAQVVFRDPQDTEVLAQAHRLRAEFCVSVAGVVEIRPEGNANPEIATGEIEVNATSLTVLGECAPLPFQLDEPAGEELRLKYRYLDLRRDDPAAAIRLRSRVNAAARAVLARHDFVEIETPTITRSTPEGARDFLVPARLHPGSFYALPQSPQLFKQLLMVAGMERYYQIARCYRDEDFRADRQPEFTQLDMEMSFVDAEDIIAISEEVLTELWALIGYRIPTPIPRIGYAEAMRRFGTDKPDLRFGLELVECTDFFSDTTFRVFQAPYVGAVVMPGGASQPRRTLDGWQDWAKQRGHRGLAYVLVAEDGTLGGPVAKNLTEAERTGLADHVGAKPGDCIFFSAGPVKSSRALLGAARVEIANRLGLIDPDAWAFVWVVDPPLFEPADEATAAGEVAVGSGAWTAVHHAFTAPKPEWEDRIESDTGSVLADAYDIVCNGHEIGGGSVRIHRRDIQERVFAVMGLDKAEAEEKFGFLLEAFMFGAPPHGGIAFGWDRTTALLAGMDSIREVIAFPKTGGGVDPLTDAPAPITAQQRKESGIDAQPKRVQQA
As to the kind of experiment: Assay for Asp RNA synthetase-1 from Mycobacterium tuberculosis. It is filed as functional. As to conditions: 30 µM.

The target in assay [4] is AMP-activated protein kinase, AMPK (Homo sapiens) (UniProt P54646+O43741+P54619+Q9UGJ0+Q9Y478+Q13131+Q9UGI9). As to the kind of experiment: AMP-dependent Kinase enzyme assay. An in vitro enzyme assay that detects ADP turnover that is directly proportional to AMPK activity. This uses naive AMPK that is activated during the assay with MK-8722. The assay is classed as functional. As to conditions: 30 µM.

Assay [5] has as its target Sialic acid-binding Ig-like lectin 9 (Homo sapiens) (UniProt Q9Y336). As to the kind of experiment: Hs-Siglec9 ALPHAscreen SOP 20170721. The settings on record: 10 µM.
Assay [6] relates to Trypanosoma cruzi. As to the kind of experiment: Trypanosoma cruzi phosphomannomutase and mannose-1-phosphate guanylyltransferase assay. It is filed as functional. As to conditions: 10 µM.
Assay [7] concerns the target T3, Arginase-2, mitochondrial (Homo sapiens) (UniProt P78540).
T3 sequence (whole entry): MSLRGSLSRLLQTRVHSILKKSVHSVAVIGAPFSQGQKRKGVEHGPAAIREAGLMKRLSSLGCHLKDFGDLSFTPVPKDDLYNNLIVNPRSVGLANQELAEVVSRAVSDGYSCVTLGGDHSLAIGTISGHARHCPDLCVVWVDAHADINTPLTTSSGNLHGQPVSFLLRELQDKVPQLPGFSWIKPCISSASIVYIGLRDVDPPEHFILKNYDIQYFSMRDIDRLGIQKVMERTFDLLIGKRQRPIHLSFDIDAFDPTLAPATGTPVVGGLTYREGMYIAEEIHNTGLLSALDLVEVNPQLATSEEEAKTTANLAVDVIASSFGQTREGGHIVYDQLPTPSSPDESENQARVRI
As to the kind of experiment: in vitro enzyme assay to detect the production of urea directly proportional to the activity of Arginase II. Note: in the data most compounds retested in dose-response had high values. It is filed as functional. The settings on record: 33.3 µM.

Assay [8] has as its target T4, Proteasome subunit beta (Trypanosoma cruzi) (UniProt O96673).
T4 sequence (whole entry): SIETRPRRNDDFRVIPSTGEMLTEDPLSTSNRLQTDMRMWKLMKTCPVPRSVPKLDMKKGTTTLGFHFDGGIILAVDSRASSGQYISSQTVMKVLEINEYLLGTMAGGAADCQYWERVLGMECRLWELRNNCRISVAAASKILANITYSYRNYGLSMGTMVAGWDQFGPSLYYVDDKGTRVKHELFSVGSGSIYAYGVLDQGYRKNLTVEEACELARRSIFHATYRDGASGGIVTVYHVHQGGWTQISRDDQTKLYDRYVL
As to the kind of experiment: Trypanosoma cruzi proteasome chymotrypsin-like activity (TcProtChymo) assay. Note: in the data most compounds retested in dose-response had high values. The assay is classed as functional. As to conditions: 9.37 µM.

The species entered for assay [9] is Homo sapiens. Nature of the assay: To identify inhibition of the IFN signalling (Jak-Stat) pathway via expression of an eGFP reporter gene under the control of an IFN-stimulated response element (ISRE) containing MxA promoter. The assay is classed as functional. As to conditions: 30 µM.
In assay [10] the target is Shiga toxin 2 (Escherichia coli O157:H7) (UniProt P09385+P09386). Nature of the assay: E. coli 0.157:H7 Shiga Toxin SOP - stx2 screening assay. The assay is classed as functional. As to conditions: 30 µM.
Assay [11] addresses T5, Tyrosyl-tRNA synthetase, putative (Trypanosoma cruzi (strain CL Brener)) (UniProt Q4DSP6).
T5 sequence (whole entry): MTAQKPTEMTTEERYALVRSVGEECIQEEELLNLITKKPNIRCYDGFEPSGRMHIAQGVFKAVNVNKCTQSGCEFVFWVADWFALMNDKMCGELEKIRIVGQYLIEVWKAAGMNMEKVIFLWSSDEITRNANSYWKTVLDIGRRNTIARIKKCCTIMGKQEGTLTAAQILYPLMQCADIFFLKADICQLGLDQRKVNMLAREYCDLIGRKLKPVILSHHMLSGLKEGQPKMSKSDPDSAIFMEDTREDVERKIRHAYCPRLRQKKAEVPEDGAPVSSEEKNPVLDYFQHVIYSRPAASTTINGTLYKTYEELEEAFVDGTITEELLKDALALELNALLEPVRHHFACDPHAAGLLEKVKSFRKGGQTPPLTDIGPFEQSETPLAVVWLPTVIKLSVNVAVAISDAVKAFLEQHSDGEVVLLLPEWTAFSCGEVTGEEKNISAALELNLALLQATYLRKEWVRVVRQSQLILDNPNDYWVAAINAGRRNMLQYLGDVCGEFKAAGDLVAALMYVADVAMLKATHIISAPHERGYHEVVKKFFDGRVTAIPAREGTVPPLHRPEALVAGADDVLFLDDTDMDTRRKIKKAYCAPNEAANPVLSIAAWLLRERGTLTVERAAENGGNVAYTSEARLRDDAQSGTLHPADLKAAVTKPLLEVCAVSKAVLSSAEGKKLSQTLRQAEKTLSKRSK
As to the kind of experiment: Trypanosoma cruzi tyrosyl tRNA synthetase (TcYRS) _High Tyrosine SOP. Note: in the data most compounds retested in dose-response had high values. The assay is classed as functional. The settings on record: 30 µM.

Assay [12] deals with T5, Tyrosyl-tRNA synthetase, putative (Trypanosoma cruzi (strain CL Brener)). Nature of the assay: Trypanosoma cruzi tyrosyl tRNA synthetase (TcYRS) SOP. The assay is classed as functional. As to conditions: 30 µM.
Assay [13] deals with Chromo domain-containing protein 1 (Saccharomyces cerevisiae (strain ATCC 204508 / S288c) (Baker's yeast)) (UniProt P32657). Nature of the assay: ScCHD-1 Enzyme Inhibition Assay. Note: in the data most compounds retested in dose-response had high values. The assay is classed as functional. The settings on record: 30 µM.
Sequence of Chromo domain-containing protein 1 (Saccharomyces cerevisiae (strain ATCC 204508 / S288c) (Baker's yeast)) (P32657 whole entry, the tested form may be a part): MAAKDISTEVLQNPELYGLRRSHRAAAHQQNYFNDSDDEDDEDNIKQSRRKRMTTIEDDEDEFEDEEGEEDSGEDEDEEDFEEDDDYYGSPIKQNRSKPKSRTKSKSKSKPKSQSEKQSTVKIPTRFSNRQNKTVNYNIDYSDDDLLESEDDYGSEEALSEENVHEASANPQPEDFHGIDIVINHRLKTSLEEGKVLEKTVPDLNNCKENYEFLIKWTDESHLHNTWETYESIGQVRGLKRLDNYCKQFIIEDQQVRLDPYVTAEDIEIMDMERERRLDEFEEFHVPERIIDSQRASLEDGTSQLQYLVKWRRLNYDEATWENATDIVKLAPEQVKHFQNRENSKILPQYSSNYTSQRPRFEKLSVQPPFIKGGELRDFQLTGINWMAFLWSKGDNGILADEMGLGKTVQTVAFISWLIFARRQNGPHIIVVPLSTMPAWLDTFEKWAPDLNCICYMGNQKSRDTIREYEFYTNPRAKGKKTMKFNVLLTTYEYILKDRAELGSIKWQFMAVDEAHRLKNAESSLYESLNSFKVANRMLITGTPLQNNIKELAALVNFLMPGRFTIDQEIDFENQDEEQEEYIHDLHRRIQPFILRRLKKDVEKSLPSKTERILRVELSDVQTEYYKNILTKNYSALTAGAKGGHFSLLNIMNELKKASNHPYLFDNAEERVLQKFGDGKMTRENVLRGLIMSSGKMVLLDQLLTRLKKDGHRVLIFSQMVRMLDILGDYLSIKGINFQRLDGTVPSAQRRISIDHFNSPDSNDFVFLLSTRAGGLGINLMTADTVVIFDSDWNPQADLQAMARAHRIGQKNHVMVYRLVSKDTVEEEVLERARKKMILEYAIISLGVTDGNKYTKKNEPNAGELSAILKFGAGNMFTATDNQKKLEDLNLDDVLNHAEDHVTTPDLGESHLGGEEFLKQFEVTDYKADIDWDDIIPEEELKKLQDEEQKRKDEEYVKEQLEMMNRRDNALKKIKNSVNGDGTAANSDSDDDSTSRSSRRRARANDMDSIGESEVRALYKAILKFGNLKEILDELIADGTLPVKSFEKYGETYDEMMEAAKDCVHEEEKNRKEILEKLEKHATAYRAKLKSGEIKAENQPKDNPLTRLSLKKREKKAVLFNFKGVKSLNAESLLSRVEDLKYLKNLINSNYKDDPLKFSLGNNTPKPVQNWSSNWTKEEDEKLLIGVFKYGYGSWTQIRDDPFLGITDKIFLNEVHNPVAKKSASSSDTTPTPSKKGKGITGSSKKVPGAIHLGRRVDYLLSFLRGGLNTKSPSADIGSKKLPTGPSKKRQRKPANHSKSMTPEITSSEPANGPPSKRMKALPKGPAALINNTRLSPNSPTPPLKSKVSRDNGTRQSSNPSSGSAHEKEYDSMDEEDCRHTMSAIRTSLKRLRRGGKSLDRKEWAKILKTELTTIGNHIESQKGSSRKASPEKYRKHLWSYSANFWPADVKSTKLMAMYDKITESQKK

Sequence of Sialic acid-binding Ig-like lectin 9 (Homo sapiens) (Q9Y336 whole entry): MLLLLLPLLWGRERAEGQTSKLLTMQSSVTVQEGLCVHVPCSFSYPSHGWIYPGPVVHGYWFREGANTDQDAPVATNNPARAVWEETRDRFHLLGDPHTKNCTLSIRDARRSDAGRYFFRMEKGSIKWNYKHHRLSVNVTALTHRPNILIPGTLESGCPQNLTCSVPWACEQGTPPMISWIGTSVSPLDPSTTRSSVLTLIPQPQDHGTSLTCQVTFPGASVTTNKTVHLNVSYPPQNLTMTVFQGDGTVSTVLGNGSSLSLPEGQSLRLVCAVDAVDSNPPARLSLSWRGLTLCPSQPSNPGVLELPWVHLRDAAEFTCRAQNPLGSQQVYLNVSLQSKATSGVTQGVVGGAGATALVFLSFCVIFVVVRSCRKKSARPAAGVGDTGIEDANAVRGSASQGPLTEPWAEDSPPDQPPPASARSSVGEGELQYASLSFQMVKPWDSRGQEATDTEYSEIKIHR

`CN1CCC2(CC1)CNC(=O)c1ccccc1O2`: the Percent Effect in assay [1] was -3.91%; in assay [2], 6.76%; in [3] it was -2.4%; in assay [4], 13.4%; in assay [5], 4.99%; in [6] it was -5.34%. Moreover, the Percent Effect in assay [7] was determined as 0.232%; in assay [8] it was 10.3%; in [9] it was 1.44%; in assay [10] it was 12.6%; in [11] it was 6.45%; in assay [12], 6.49%. For the same molecule, the Percent Effect in assay [13] was -6.62%.
For the molecule `CN(Cc1cncnc1)[C@H]1CN(CC2CC2)[C@@H]2CCCO[C@@H]21`, the Percent Effect in [1] is -2.97%; in [2] it was 10.7%; in assay [3], 3.35%; in [4], -6.16%; in [5] it was 2.33%; in assay [6] it was 4.44%. Further, the Percent Effect was -51.8% in [7]; 11.6% in assay [8]; -0.287% in assay [9]; -9.01% in [10]; 5.21% in assay [11]; 2.5% in assay [12]. Also, in assay [13], the Percent Effect is -8.19%.
With `c1cc(CN2C[C@@H]3COC[C@]3(COCC3CC3)C2)ccn1`, the Percent Effect in assay [1] was 1.31%; in assay [2] it was 14.7%; in assay [3], -0.406%; in [4], -2.54%; in assay [5], -3.01%; in assay [6], -4.13%. For the same molecule, the Percent Effect in assay [7] is -1.58%; in assay [8] it was 7.58%; in assay [9], -2.49%; in assay [10], -47.3%; in assay [11] it was 2.12%; in [12], 7.69%. Moreover, the Percent Effect in assay [13] is -2.5%.
Regarding `c1ccc(CN2CCO[C@H]3[C@H](OCCN4CCCC4)CC[C@@H]32)nc1`, the Percent Effect in assay [1] is -1.73%; in [2] it was -2.67%; in assay [3] it was 0.641%; in assay [4] it was 2.45%; in assay [5] it was 8.64%; in assay [6], -2.7%. Besides, the Percent Effect in assay [7] was -53.2%; in [8], -0.855%; in assay [9], -6.91%; in [10], -16.4%; in assay [11], 4.17%; in [12], 5%. Further, the Percent Effect in assay [13] was 0.266%.
As to `O=C(c1cscn1)N1CCN2C[C@H](OCc3cccnc3)C[C@H]2C1`, the Percent Effect in assay [1] is 4.53%; in assay [2] it was 16%; in assay [3], 2.54%; in assay [4], 2.68%; in assay [5], -10.9%; in assay [6] it was -9.05%. The Percent Effect was 6.76% in assay [7]; 12.1% in [8]; 0.411% in assay [9]; -22.2% in assay [10]; 5.32% in [11]; 3.85% in assay [12]. Further, the Percent Effect in assay [13] was 1.28%.
